From PubChem BioAssay AID2551 (National Center for Advancing Translational Sciences (NCATS), 2010)
Hit rate of the full screen: of about 310,000 compounds, about 17,000 (5.5%) were called active. Not shown: some 11% with an inconclusive outcome. Calls follow the shape of the dose curve; as a rule, active = well fitted inhibition curve with a large enough effect; inconclusive = small, poorly fitted or top-dose-only effect, or effect the other way; inactive = no such curve, though single readings can be large or run the other way. The full list was thinned out, with actives kept by preference.

Molecular target: Nuclear receptor ROR-gamma (Mus musculus) (UniProt P51450)
Test: qHTS for inhibitors of ROR gamma transcriptional activity; also: nearly all actives have a fitted effect of over 60% in size
Conditions: Drosophila S2 Gal4-RORgamma UAS-luciferase reporter, 20 h; series mostly up to 53.6 µM
How it was run: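 Drosophila Schneider cells stably carrying a metallothionein-driven Gal4 DBD–ROR gamma fusion and a UAS-Photinus luciferase reporter were exposed to compound for 1 hr, then induced with copper sulfate (700 uM final) for 20 hr at ambient temperature before luminescence reading.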
Potency is read from the fitted curve at half-maximal effect.

Nuclear receptor ROR-gamma (Mus musculus), sequence (P51450 whole entry, looked up): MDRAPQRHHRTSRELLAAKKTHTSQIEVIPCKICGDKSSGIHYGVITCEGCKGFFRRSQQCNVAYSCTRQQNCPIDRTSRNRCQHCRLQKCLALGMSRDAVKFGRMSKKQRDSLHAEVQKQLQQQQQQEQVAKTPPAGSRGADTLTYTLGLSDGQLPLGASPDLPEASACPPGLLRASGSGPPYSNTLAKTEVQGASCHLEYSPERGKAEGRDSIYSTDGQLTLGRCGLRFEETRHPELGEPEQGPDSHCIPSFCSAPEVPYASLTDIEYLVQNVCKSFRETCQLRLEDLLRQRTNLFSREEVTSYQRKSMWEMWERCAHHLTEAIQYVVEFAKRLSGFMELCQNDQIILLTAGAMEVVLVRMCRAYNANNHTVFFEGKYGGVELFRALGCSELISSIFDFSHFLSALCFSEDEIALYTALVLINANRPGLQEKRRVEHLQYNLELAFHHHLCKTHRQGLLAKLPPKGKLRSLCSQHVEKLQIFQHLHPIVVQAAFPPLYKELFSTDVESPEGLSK

Potency, active:
CC(C)c1ccc(NC(=S)NC2CC3C=CC2C3)cc1 (stereo not given) 3.55 µM
CCCCCC(=O)NC(=S)NNC(=O)c1ccc([N+](=O)[O-])cc1 14.1 µM
COc1ccc(/C=C/C(=O)NC(=S)NN2CCCCC2c2cccnc2)cc1 (stereo not given) 7.08 µM
COc1ccccc1CNc1ncnc2ccc(-c3c(C)noc3C)cc12 5.01 µM
COc1ccccc1N(CC(=O)N/N=C(\C)c1ccccc1O)S(=O)(=O)c1ccc(C)cc1 0.562 µM
CCn1c(-c2ccoc2C)n[nH]c1=S 11.2 µM
Cc1coc2c(O)cc3c(c12)OC1(N2CCCCC2)C(=O)NCCCC31 (stereo not given) 12.6 µM
CC1=NN(C(=O)CCCc2ccccc2)C(O)(C(F)(F)F)C1 (stereo not given) 4.47 µM
O=C(Nc1cccc(C(F)(F)F)c1)c1cc(Br)cc(Br)c1O 5.01 µM
Cc1cccc(-n2c(C)cc(/C=N\NC(=O)c3cccs3)c2C)c1 10 µM
COc1ccc(-c2nc(CS(=O)CC(=O)NCc3cccnc3)c(C)o2)cc1OC (stereo not given) 11.2 µM
Cc1cc(N/N=C\c2ccc(Br)cc2)nc(-n2nc(C)cc2C)n1 0.1 µM

Potency, inactive:
O=C(OCc1ccc([N+](=O)[O-])cc1)C1CC(=O)N(Cc2ccccc2Cl)C1 (stereo not given)
O=C(CCC(=O)N/N=C/c1ccc(Br)o1)N/N=C/c1ccc(Br)o1
Cc1ccccc1NC(=O)CCOc1ccccc1
CCCN1C2CCCC1CC(NC(=O)c1cccc(OC)c1)C2 (stereo not given)
Cc1noc(C)c1CSCC(=O)N(CCC(C)C)c1c(N)n(Cc2ccccc2)c(=O)[nH]c1=O
COc1ccccc1NC(=O)c1ccc(C)s1
CC(=O)c1cccc(NC(=O)COc2ccc(S(=O)(=O)N3CCOCC3)cc2)c1
CC(C)c1cc(C(=O)N/N=C/C(Br)=C/c2ccccc2)n[nH]1
Cc1cc(=O)oc2c3c(cc(OCC(=O)NCc4ccccn4)c12)OC(C)(C)CC3
CCN(CC)S(=O)(=O)c1ccc(NC(=O)c2cnc(C)cn2)cc1
CC1CC(C)CN(S(=O)(=O)c2cccc3nonc23)C1 (stereo not given)
COc1cc(/C=N/N2CCN(c3ccccc3)CC2)ccc1OC(C)=O
Cc1c(C(=O)NC2CCCCC2)oc2ccccc12
O=C(Cc1ccccc1)Nc1cccc(NC(=O)c2ccccc2)c1
CCOC(=O)c1csc(CCNC(=O)c2oc3c(Cl)cc(C)cc3c2C)n1
C=CCc1ccccc1OCC(=O)N/N=C/c1ccccc1OCC
CCOC(=O)c1ccc(NC(=S)N2CCN(c3ccccn3)CC2)cc1
CCOc1ccc(C(=O)Nc2ccc(CN3CCOCC3)cc2)cc1Cl
COC(=O)c1ccc(S(=O)(=O)N2CCc3ccccc3C2)cc1
CCCCCOC(=O)NCCOC(=O)Nc1ccc(C(=O)OCC)cc1
c1ccc(-c2cc(-c3ccccc3)[nH]n2)cc1
COc1ccc(-c2cn3ccsc3n2)cc1
CC1(C)Cc2ccccc2/C(=C/C(=O)c2ccccc2)N1
CCCCc1nc(SCC(=O)Nc2nnc(C(C)C)s2)n[nH]1
CCOC(=O)c1c(C)[nH]c(C)c1S(=O)(=O)N(C)CC(=O)Nc1ccccc1C
CCOC(=O)c1cc2ccccc2n1CC(=O)c1ccccc1
CSc1nnc2ccc(-c3ccc(C)cc3)nn12
O=C(O)C1CCCN1S(=O)(=O)c1ccc(Br)cc1 (stereo not given)
O=C1CCN(C(=S)NCCc2ccccc2)CC1
Cc1cc(O)ccc1-c1cnc2ccccc2n1
COc1ccc(S(=O)(=O)Nc2ccccc2C(=O)N2CCCC2)cc1C
Cc1ccc(SC(C)C(=O)NCc2ccc(F)cc2)cc1 (stereo not given)
Cc1cc(Cl)ccc1C(=O)C1CCCN(C(=O)c2nonc2C)C1 (stereo not given)
O=C1CSc2ccc(S(=O)(=O)NCc3ccccc3)cc2N1
O=c1[nH]c2ccc(S(=O)(=O)N3CCCC3)cc2[nH]1
COCCN(C(=O)CCC(=O)Nc1nccs1)C(C(=O)NCCC(C)C)c1ccc(F)cc1 (stereo not given)
COCCCNC(=O)Cn1cc(/C=C(\C#N)C(=O)N2CCN(c3ccccc3)CC2)c2ccccc21
COc1ccc(CN2CCNC(=O)C2CC(=O)NCc2cn[nH]c2-c2ccccc2)c(F)c1 (stereo not given)
Cc1cccn2c(=O)c3cc(C(=O)NCC4CCCO4)c(=N)n(Cc4ccc(F)cc4)c3nc12 (stereo not given)
Cc1ccc(S(=O)(=O)N2CCOCC2)cc1C(=O)NCc1ccc(F)cc1
CC(C)N(C(=O)Cn1cc(S(=O)(=O)CC(=O)N2CCOCC2)c2ccccc21)C(C)C
COc1ccc(C(=O)NCC(=O)N/N=C/c2cccnc2)cc1
COC(=O)c1ccc(Nc2ncnc3sccc23)cc1
